The record followed here is paper PMC4336329 (PLoS ONE, 2015).

Screen size: about 310,000 compounds; about 14,000 (4.5%) showed an effect of 50% or more. The effect is printed as a negative number. The list comes from a sample in which strong results are over-represented; it also holds similar structures and randomly drawn compounds.
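Also: peak tail current of the secondary pulse compared with the same well before compound.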

Sequence of human ether-à-go-go-related gene (hERG) potassium channel (Q12809 whole entry, looked up): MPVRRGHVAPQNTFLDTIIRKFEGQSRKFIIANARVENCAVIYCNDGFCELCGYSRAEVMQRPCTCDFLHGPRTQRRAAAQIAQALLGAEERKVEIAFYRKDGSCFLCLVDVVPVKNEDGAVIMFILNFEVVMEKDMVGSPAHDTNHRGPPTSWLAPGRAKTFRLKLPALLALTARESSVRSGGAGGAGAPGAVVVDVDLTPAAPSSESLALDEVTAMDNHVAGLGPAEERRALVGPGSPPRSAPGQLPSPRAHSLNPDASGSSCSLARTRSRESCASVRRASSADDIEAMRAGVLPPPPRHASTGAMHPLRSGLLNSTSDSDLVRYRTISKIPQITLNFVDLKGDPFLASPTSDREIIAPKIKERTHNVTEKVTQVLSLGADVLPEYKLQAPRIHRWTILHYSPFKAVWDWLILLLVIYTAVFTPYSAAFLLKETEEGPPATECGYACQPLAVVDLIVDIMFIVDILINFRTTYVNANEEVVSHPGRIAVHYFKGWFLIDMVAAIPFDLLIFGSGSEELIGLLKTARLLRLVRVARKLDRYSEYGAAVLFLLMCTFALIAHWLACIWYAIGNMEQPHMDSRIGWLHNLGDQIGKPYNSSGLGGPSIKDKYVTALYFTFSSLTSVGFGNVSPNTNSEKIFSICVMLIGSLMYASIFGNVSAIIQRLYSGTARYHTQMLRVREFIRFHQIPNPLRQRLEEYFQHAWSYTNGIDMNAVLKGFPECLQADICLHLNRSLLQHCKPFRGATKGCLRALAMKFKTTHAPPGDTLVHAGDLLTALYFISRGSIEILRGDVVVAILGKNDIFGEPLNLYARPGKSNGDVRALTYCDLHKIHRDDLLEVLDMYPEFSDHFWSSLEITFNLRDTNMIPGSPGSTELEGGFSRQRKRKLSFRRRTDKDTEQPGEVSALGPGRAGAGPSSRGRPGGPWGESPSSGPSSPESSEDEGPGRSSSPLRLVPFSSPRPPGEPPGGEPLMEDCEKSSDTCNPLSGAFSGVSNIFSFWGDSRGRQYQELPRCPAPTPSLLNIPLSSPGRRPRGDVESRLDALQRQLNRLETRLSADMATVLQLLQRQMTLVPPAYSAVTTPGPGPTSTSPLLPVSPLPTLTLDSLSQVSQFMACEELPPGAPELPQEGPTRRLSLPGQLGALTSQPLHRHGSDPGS

This assay has as its target human ether-à-go-go-related gene (hERG) potassium channel (human, UniProt Q12809). Put plainly: primary screen, population patch clamp on CHO cells stably expressing hERG; higher = less effect of the substance.
As to `CCOc1cccc(-c2c(C(=O)N/N=C/c3ccncc3)nnn2-c2nonc2N)c1`, the “hERG current change (%, negative = inhibition) at 10uM” value is -9.65%.
For `O=C(COc1ccccc1)OCc1cc(-c2ccco2)on1` the value was 5.99%.
For `Cc1c(/C=N/NC(N)=O)c2ccccn2c1C(=O)c1ccncc1.Cl` the value was -54.9%.
For `Cc1c(C(=O)NCCN2C(=O)S/C(=C\c3cccnc3)C2=O)cccc1[N+](=O)[O-]` the value was -45.1%; for `COc1cc(OC)cc(-c2nnc(SCC(=O)N3CCOCC3)o2)c1`, 9.82%.
As for `CCc1nnc(NC(=O)CCC(=O)NC2CCCCC2)s1`, the “hERG current change (%, negative = inhibition) at 10uM” value is on record as 15.8%.
In the case of `O=C(Nc1ccc(F)cc1)c1ccccc1S(=O)(=O)c1ccccc1[N+](=O)[O-]` it was -17.5%.
For `O=C(CNC(=S)N(CCCN1CCOCC1)Cc1cccs1)N1CCCC1` the value was 3.09%; for `S=C(Nc1cccc(Cl)c1)NC1CCCCC1`, 7.58%; for `CC(NC(=O)CN1CCCC1)c1ccccc1` (stereo not drawn), 21%.
For `C=CCOC(=O)C1=C[C@@H](c2ccc(Br)cc2)[C@H](CCCO)[C@@H](OCC)O1` the value was -22.6%; for `CC(=O)c1cc(CN2CCN(C3CCN(C(C)C)CC3)C(CCO)C2)cs1` (stereo not drawn), -3.56%; for `Cc1ccc(S(=O)(=O)CCC(=O)OCC(=O)NCc2ccc(Cl)cc2)cc1`, 36.8%.
As for `C=CCc1ccc(OCCCCN2CC(C)OC(C)C2)c(OC)c1.O=C(O)C(=O)O` (stereo not drawn), the “hERG current change (%, negative = inhibition) at 10uM” value was found to be -25.8%.
As for `COc1ccc(NC(=O)CSC2CC(=O)N(c3ccc4c(c3)OCCO4)C2=O)cc1` (stereo not drawn), the “hERG current change (%, negative = inhibition) at 10uM” value is 4.54%.
In the case of `CN(C(=O)COC(=O)c1ccc(Cl)c(S(=O)(=O)N2CCCCC2)c1)C1(C#N)CCCCC1` it was -57.4%.
In the case of `CCOC(=O)c1c(N)sc2c1CCN(CCc1ccccc1)C2` it was -28.6%.
In the case of `CC(=O)Nc1cccc(-c2nnc3c4ccccc4c(C)nn23)c1` it was -0.564%; in that of `COc1ccc(NC(=O)c2cn(CCC#N)nc2-c2ccccc2)cc1`, -7.59%.
As for `N=c1c(C(=O)NCC2CCCO2)cc2c(=O)n3ccccc3nc2n1Cc1ccccc1` (stereo not drawn), the “hERG current change (%, negative = inhibition) at 10uM” value was -75.3%.
For `Cc1ccc(NC(=O)C(Cc2ccccc2)n2cccc2)cc1` (stereo not drawn) the value was 3.37%.
For `CCCOc1ccc(N2C(=O)CC(NCc3ccncc3)C2=O)cc1` (stereo not drawn) the value was -11.6%.
For `COc1ccccc1NS(=O)(=O)c1cc(C(=O)NCC(c2ccc(F)cc2)N2CCOCC2)ccc1C` (stereo not drawn) the value was -19.1%.
Turning to `CSCC(=O)N1CCCC(N2CCN(c3cccc(C(F)(F)F)c3)CC2)C1` (stereo not drawn), the “hERG current change (%, negative = inhibition) at 10uM” value was -48.1%.
As to `COCCNC(=O)CCc1nnc(Cc2ccc(-c3ccccc3)cc2)o1`, the “hERG current change (%, negative = inhibition) at 10uM” value is listed as 14.5%.
For `COc1ccc2oc(=O)c(C(=O)N3CCN(C(=O)c4ccco4)CC3)cc2c1` the value was -12.9%; for `O=C(NCCCn1ccnc1)c1cc(-c2ccc(Cl)cc2)nc2ccccc12`, -68.8%.
For `O=C(NC1CC2CCCC(C1)N2Cc1cccs1)c1ccc([N+](=O)[O-])cc1` (stereo not drawn) the value was -84.3%.
In the case of `C/C(=N\NC1=NCCN1)c1ccc(N)c([N+](=O)[O-])c1` it was -15.2%; in that of `O=C(CC1SC(=O)N(Cc2ccccc2)C1=O)Nc1nccs1` (stereo not drawn), 3.22%; in that of `CCc1ccc(-c2cc3c(=O)n(CC(=O)NCCN4CCCCC4C)nc(C)n3n2)cc1` (stereo not drawn), -57.5%.
Turning to `Cc1ccc(OCCC(=O)Nc2ccc3c(c2)OCO3)cc1`, the “hERG current change (%, negative = inhibition) at 10uM” value worked out at 0.269%.
Regarding `O=C(CN1CCN(c2ccccn2)CC1)NCCc1ccccc1`, the “hERG current change (%, negative = inhibition) at 10uM” value is listed as -9.55%.
In the case of `Cc1ccc2nc(Nc3ccccc3O)nc(-c3ccccc3)c2c1` it was 14.3%; in that of `Cl.O=C(O)c1ccc(CNCc2ccc(F)cc2)cc1`, 16.4%.
For `CCOc1ccccc1NC(=O)C(c1ccccc1)N1CCN(CC(=O)N2CCOCC2)CC1` (stereo not drawn) the value was -76.1%; for `CCCC(=O)N1CCN(C2=NS(=O)(=O)c3ccccc32)CC1`, -3%.
In the case of `COc1ccc(-c2cn(CC3CCCCC3)nn2)cc1` it was 15.3%; in that of `CC(=O)Nc1ccc(NCc2ccc(C)s2)cc1`, -3.79%; in that of `Nc1cc(N)cc(C(=O)Nc2ccc3c(c2)C(=O)NC3=O)c1`, 12.1%.
For the compound `O=[N+]([O-])c1cc(CN2CCCCCC2)ccc1O`, the “hERG current change (%, negative = inhibition) at 10uM” value is on record as 9.47%.
For `CSCC[C@H](NC(=O)[C@@H]1Cc2ccccc2CN1)C(=O)Nc1ccc2c(c1)OCCO2` the value was -65.5%; for `CC1CCN(S(=O)(=O)c2ccc3ncn(CC(=O)N4CCN(C)CC4)c(=O)c3c2)CC1`, -16.3%; for `CCS(=O)(=O)NCC(c1cccnc1)N1CCN(c2ccc(OC)cc2)CC1` (stereo not drawn), -11.3%.
In the case of `COc1ccc(NC(=O)CN2CCN(S(=O)(=O)N(C)C)CC2)cc1` it was -4.55%; in that of `Cc1cccn2c(=O)c3cc(C(=O)NC4CCCC4)c(=N)n(CC4CCCO4)c3nc12` (stereo not drawn), -74.4%; in that of `Cc1ccc(C(=O)N/C(=C/c2ccco2)C(=O)NCCc2c[nH]c3ccccc23)cc1`, -46%.
Take `c1cc(-c2cn(C[C@H]3CC[C@@H]([C@@H]4CC[C@H](Cn5cc(-c6ccsc6)nn5)O4)O3)nn2)cs1`: the “hERG current change (%, negative = inhibition) at 10uM” value is -75.5%.
In the case of `CCOC(=O)N1CCN(C(=O)C2CCN(S(=O)(=O)c3ccc(Br)s3)CC2)CC1` it was -35.2%; in that of `Cc1ccc(CNc2ccc3c(c2)ncn3C(C)(C)C)cc1`, -72.5%; in that of `O=C(Nc1ccc(Br)cc1)C1C2C=CC3(O2)C1C(=O)N(CCN1CCCCC1)C3C(=O)NC1CCCCC1` (stereo not drawn), -59.8%.
In the case of `CCN(CC)c1ccc(C(=S)NCc2ccccc2)cc1` it was 13%.
Consider `COc1ccc(-n2cc(CNCCCn3ccnc3)c(-c3cccc(F)c3)n2)cc1`, for which the “hERG current change (%, negative = inhibition) at 10uM” value is on record as -75.2%.
For `C=CCNC(=O)C(C)Sc1ccc(Cl)cc1` (stereo not drawn), the “hERG current change (%, negative = inhibition) at 10uM” value was 0.00948%.
For `CCN(CC)CCNC(=O)c1ccc(NC(=O)c2c(C)nn(-c3ccc(F)cc3)c2Cl)cc1` the value was -60%; for `COc1ccc(CN(CCC(c2ccccc2)c2ccc(OC(C)C)cc2)C(=O)CCl)cc1OC` (stereo not drawn), -1.82%.
In the case of `Nc1c(-c2cccc(Cl)c2)cnc2c(-c3ccccc3)cnn12` it was 13.9%.
For `COC(=O)c1ccc(C(=O)OC)c(NC(=O)C2CCCO2)c1` (stereo not drawn) the value was 10.5%.
For `COc1ccc(C(=O)/C=C/C(=O)N(Cc2ccccc2)C(C(=O)NC2CCCCC2)c2ccncc2)c(O)c1` (stereo not drawn), the “hERG current change (%, negative = inhibition) at 10uM” value was -19.3%.
In the case of `O=C(c1ccccc1Br)N1N=C(c2ccccc2)CC1c1ccccc1F` (stereo not drawn) it was 15.7%.
In the case of `CN(Cc1ccccc1)C(=O)CCC1CCN(C(=O)c2ccccc2C(F)(F)F)CC1`, the “hERG current change (%, negative = inhibition) at 10uM” value is 8.38%.
As to `Cc1ccc(C(=O)N/C(=C/c2ccc(F)cc2)C(=O)NCc2ccncc2)cc1`, the “hERG current change (%, negative = inhibition) at 10uM” value is -72.8%.
For `N#CCCn1cc(C(=O)Nc2ccc(F)cc2)c(-c2ccccc2)n1` the value was -15.2%; for `O=C(O)C1CCCCC1C(=O)NCCCN1CCOCC1` (stereo not drawn), -1.05%; for `O=C(CC1C(=O)NCCN1Cc1ccccc1)NCCN1CCCCC1=O` (stereo not drawn), 19.1%.
In the case of `Cc1cccc(C(CC(=O)N2CCCC2)c2ccccc2)c1O` (stereo not drawn) it was -19.4%.
In the case of `COc1ccc(NC(=O)CN2CCN(C(=O)c3ccco3)CC2)c(OC)c1` it was -37.4%; in that of `O=S(=O)(Nc1ccc2c(c1)nc1n2CCN(Cc2ccccc2)C1)c1ccc(F)cc1`, -50.4%; in that of `COc1ccc(-n2ncc3c2CC(C)(C)CC3NC(=O)CSc2ccccn2)cc1` (stereo not drawn), -68%.
On to `Cl.O=S(=O)(c1cccs1)N1CCN(C/C=C/c2ccccc2)CC1`, for which the “hERG current change (%, negative = inhibition) at 10uM” value was -49.3%.
For `COC(=O)C1CCN(C(=O)COC(=O)c2n[nH]c3ccccc23)CC1` the value was 10.8%; for `COc1ccc(CCN2C(=O)NC(NC(C)=O)(C(F)(F)F)C2=O)cc1OC` (stereo not drawn), 7.51%; for `Oc1ccccc1-c1nc(N2CCCC2)c2ccccc2n1`, -13.2%.
In the case of `O=C(c1cccc(S(=O)(=O)N2CCCCCC2)c1)N1CCN(c2ccccc2F)CC1` it was -58%.
In the case of `Cc1ccc(S(=O)(=O)NCC(=O)N/N=C/c2ccc(Cl)cc2)cc1` it was -3.55%.
For `COC(=O)c1scc(C)c1NC(=O)Nc1ccccc1`, the “hERG current change (%, negative = inhibition) at 10uM” value is listed as 3.91%.
For `OCCC1CN(Cc2cccc(-n3cccn3)c2)CCN1Cc1ccccc1` (stereo not drawn) the value was -44.8%; for `O=C(O)C[C@H]1c2cc(C(F)(F)F)ccc2S(=O)(=O)N1C1CCCCC1`, 30.3%.
For `Cc1ccc(N(CC2=NCCN2)c2cccc(O)c2)cc1.Cl` the value was -58.3%.
For `COc1ccc(/C=N/n2c(-c3n[nH]c4c3CCC4)n[nH]c2=S)c(OC)c1OC` the value was 20.7%; for `O=C(COC(=O)/C=C/c1ccc(F)cc1)NCc1cccs1`, 8.26%.
